Set-up in all cases: species or system human, MV4-11 + K-562 + COLO205 + SK-N-BE2 + OVCAR-8
In one assay the test system is CDK7. The conditions noted are these: read-out: apparent Kd, n = 1.
The next assay deals with CDKL5. Conditions: read-out: apparent Kd, compound concentrations: 100 nM and 1000 nM (sheet 'Samples'), n = 1.
In the next assay the test system is ERCC2. Conditions: read-out: apparent Kd, n = 1.
In a further assay the test system is FER. Conditions: read-out: apparent Kd, n = 1.
For the next assay, the system named is FLT3. The conditions noted are these: read-out: apparent Kd, compound concentrations: 100 nM and 1000 nM (sheet 'Samples'), n = 1.
In another assay the test system is LATS1. The conditions noted are these: read-out: apparent Kd, compound concentrations: 100 nM and 1000 nM (sheet 'Samples'), n = 1.
A further assay relates to MARK4. Conditions: read-out: apparent Kd, compound concentrations: 100 nM and 1000 nM (sheet 'Samples'), n = 1.
Another assay has as its system MYLK3. Conditions: read-out: apparent Kd, compound concentrations: 100 nM and 1000 nM (sheet 'Samples'), n = 1.
For the next assay, the system named is PIP4K2C. The conditions noted are these: read-out: apparent Kd, n = 1.
A further assay concerns PLK4. The conditions noted are these: read-out: apparent Kd, n = 1.
The subject of the next assay is PRKAA1. Conditions: read-out: apparent Kd, n = 1.
A further assay relates to PRKCD. Conditions: read-out: apparent Kd, compound concentrations: 100 nM and 1000 nM (sheet 'Samples'), n = 1.
The next assay relates to PRKCQ. The conditions noted are these: read-out: apparent Kd, n = 1.
A further assay deals with PRKD2. The conditions noted are these: read-out: apparent Kd, n = 1.
The subject of another assay is PRKD3. Conditions: read-out: apparent Kd, n = 1.
Another assay relates to PTK2B. The conditions noted are these: read-out: apparent Kd, n = 1.
The subject of the next assay is PTK2. The conditions noted are these: read-out: apparent Kd, n = 1.
The next assay deals with RPS6KA6. The conditions noted are these: read-out: apparent Kd, n = 1.
For a further assay, the system named is STK10. Conditions: read-out: apparent Kd, compound concentrations: 100 nM and 1000 nM (sheet 'Samples'), n = 1.
Another assay has as its system DYRK1A. Conditions: read-out: apparent Kd, compound concentrations: 100 nM and 1000 nM (sheet 'Samples'), n = 1.
Where [1] appears, read: compound concentrations:100 nM and 1000 nM (sheet 'Samples').

The values that follow come from article PMC11062922 (Nature Chemical Biology, 2023).

Where two headings read alike, the source gives them in different places.

Take `O=C1N=C(NCCc2ccc(Cl)cc2)S/C1=C\c1ccc2ncccc2c1` [RO4498479-000]: the potency estimated from few doses with CDK7 (compound concentrations: 100 nM and 1000 nM (sheet 'Samples'), CATDS: 2.4350372788697498E-2) is 119 nM; in the assay on CDKL5 (CATDS: 8.2845593333633408E-3), 909 nM; in the assay with ERCC2 (compound concentrations: 100 nM and 1000 nM (sheet 'Samples'), CATDS: 2.1515421316076401E-2), 142 nM; with FER (compound concentrations: 100 nM and 1000 nM (sheet 'Samples'), CATDS: 1.93209734431329E-2) it was 166 nM; in the assay on FLT3 (CATDS: 1.0367577324715899E-2) it was 511 nM; in the assay with LATS1 (CATDS: 9.9630845977556094E-3), 560 nM. Besides, the potency estimated from few doses in the assay on MARK4 (CATDS: 9.5723230975851108E-3) is 617 nM; with MYLK3 (CATDS: 6.6633165686717103E-3), 2040 nM; with PIP4K2C (compound concentrations: 100 nM and 1000 nM (sheet 'Samples'), CATDS: 8.2219500153899797E-3) it was 930 nM; in the assay with PLK4 (compound concentrations: 100 nM and 1000 nM (sheet 'Samples'), CATDS: 1.52584065926915E-2), 242 nM; in the assay with PRKAA1 (compound concentrations: 100 nM and 1000 nM (sheet 'Samples'), CATDS: 1.37789233680672E-2), 289 nM; in the assay with PRKCD (CATDS: 7.1591971083295198E-3), 1490 nM. For the same compound, the potency estimated from few doses in the assay with PRKCQ (compound concentrations: 100 nM and 1000 nM (sheet 'Samples'), CATDS: 7.7984631053202198E-3) was 1100 nM; in the assay on PRKD2 (compound concentrations: 100 nM and 1000 nM (sheet 'Samples'), CATDS: 8.2429468538409798E-3), 923 nM; in the assay with PRKD3 (compound concentrations: 100 nM and 1000 nM (sheet 'Samples'), CATDS: 8.1476846710640503E-3), 956 nM; with PTK2B (compound concentrations: 100 nM and 1000 nM (sheet 'Samples'), CATDS: 1.6323674836543501E-2), 216 nM; in the assay with PTK2 (compound concentrations: 100 nM and 1000 nM (sheet 'Samples'), CATDS: 1.5270520713179201E-2), 242 nM; with RPS6KA6 (compound concentrations: 100 nM and 1000 nM (sheet 'Samples'), CATDS: 1.4642324519722799E-2) it was 260 nM. In the assay with STK10 (CATDS: 8.8639953478003106E-3), the potency estimated from few doses was 751 nM.
For the compound `Cc1ccc(Nc2ccnc(Nc3ccc4c(c3)CS(=O)(=O)C4)n2)cc1O.Cl` [GW579362A], in the assay with STK10 (CATDS: 3.2691719677524503E-2), the potency estimated from few doses was 950 nM.
With `CN(c1ccc(NC(=O)Nc2cccc(Cl)c2)cc1)c1ccnc(N)n1.Cl` [GW830707A], the potency estimated from few doses with CDK7 (compound concentrations: 100 nM and 1000 nM (sheet 'Samples'), CATDS: 2.70910980037193E-2) was 25.3 nM; in the assay on ERCC2 (compound concentrations: 100 nM and 1000 nM (sheet 'Samples'), CATDS: 2.8634029570059099E-2), 22.5 nM; in the assay on FER (compound concentrations: 100 nM and 1000 nM (sheet 'Samples'), CATDS: 3.09824946210665E-2), 19.3 nM; with PRKAA1 (compound concentrations: 100 nM and 1000 nM (sheet 'Samples'), CATDS: 2.0241658974681501E-2), 51.3 nM; in the assay on PTK2B (compound concentrations: 100 nM and 1000 nM (sheet 'Samples'), CATDS: 2.3206005567305101E-2), 35.9 nM; in the assay with PTK2 (compound concentrations: 100 nM and 1000 nM (sheet 'Samples'), CATDS: 2.6556868558213102E-2), 26.4 nM. Moreover, the potency estimated from few doses in the assay on RPS6KA6 (compound concentrations: 100 nM and 1000 nM (sheet 'Samples'), CATDS: 2.8909241119288599E-2) was 22.1 nM.
Regarding `CN(c1ccc(NC(=O)NCCN2CCOCC2)cc1)c1ccnc(Nc2ccc(CS(C)(=O)=O)cc2)n1.Cl` [GW830365A], the potency estimated from few doses is 107 nM in the assay on FLT3 (CATDS: 0.17522141736576); 1320 nM in the assay with PLK4 (compound concentrations: 100 nM and 1000 nM (sheet 'Samples'), CATDS: 4.9779081320457601E-2).
As for `CC(=O)N[C@@H](Cc1ccc(OP(=O)(O)O)cc1)C(=O)N[C@H]1CCC(=O)N2CCC[C@@H](C(=O)NCc3ccc(Cl)cc3)N2C1=O` [RO0325308-000], the potency estimated from few doses was 49.9 nM with CDK7 (setting [1]); 39.4 nM with ERCC2 (setting [1]); 59.5 nM in the assay on FER (setting [1]); 1270 nM in the assay on PIP4K2C (setting [1]); 637 nM in the assay on PLK4 (setting [1]); 801 nM in the assay with PRKAA1 (setting [1]). Further, the potency estimated from few doses is 785 nM in the assay on PRKCQ (setting [1]), 367 nM in the assay with PTK2B (setting [1]), 652 nM with PTK2 (setting [1]) and 620 nM in the assay on RPS6KA6 (setting [1]).
In the case of `CN(C)CC(O)COc1ccc(Nc2nccc(-c3cnn4nc(N5CCOCC5)ccc34)n2)cc1` (stereo not shown) [GW767488X], the potency estimated from few doses in the assay on PIP4K2C (setting [1]) was 1440 nM; with PRKD2 (setting [1]), 28.7 nM; in the assay on PRKD3 (setting [1]) it was 44.8 nM.
With `O=C1N=C(NCc2cccs2)O/C1=C\c1ccc2ncccc2c1` [RO4624208-000], the potency estimated from few doses in the assay with DYRK1A (CATDS: 0.15601694862230001) is 53.8 nM.
Turning to `COc1cc(Nc2nccc(N3CCC(NC(=O)c4cccc(NC(C)=O)c4)C3)n2)cc(OC)c1OC` (stereo not shown) [GSK1379754A], the potency estimated from few doses with PIP4K2C (compound concentrations: 100 nM and 1000 nM (sheet 'Samples'), CATDS: 7.8975813686716995E-2) is 2090 nM.
On to `c1cnn2ncc(-c3ccnc(Nc4ccc5c(c4)OCCO5)n3)c2c1` [GW806290X], for which the potency estimated from few doses with CDKL5 (CATDS: 7.1122593361459902E-2) is 94.8 nM; with DYRK1A (CATDS: 2.4296257212368499E-2), 1020 nM; with FLT3 (CATDS: 9.3011022280108296E-2), 61.9 nM; with MYLK3 (CATDS: 2.0905091895042499E-2) it was 1690 nM; in the assay on PIP4K2C (compound concentrations: 100 nM and 1000 nM (sheet 'Samples'), CATDS: 7.0230989511161995E-2) it was 96.8 nM; with PRKCD (CATDS: 2.1059848271292699E-2), 1650 nM.
Regarding `O=C(O)C(F)(F)F.O=c1[nH]ccc2nc(N[C@@H]3CCNC3)nc(Nc3ccc4c(c3)S(=O)(=O)CC4)c12` [GSK2181306A], the potency estimated from few doses in the assay with FLT3 (CATDS: 8.5928839760778392E-3) is 1430 nM; in the assay on LATS1 (CATDS: 9.3348582894500695E-3), 1060 nM; with MARK4 (CATDS: 1.39607166136132E-2) it was 364 nM; with MYLK3 (CATDS: 1.37346756795961E-2), 378 nM; with PLK4 (compound concentrations: 100 nM and 1000 nM (sheet 'Samples'), CATDS: 1.0301359054319901E-2), 780 nM; in the assay with PRKAA1 (compound concentrations: 100 nM and 1000 nM (sheet 'Samples'), CATDS: 1.0186150726121701E-2) it was 806 nM. The potency estimated from few doses in the assay with PRKCD (CATDS: 1.35004304297044E-2) is 393 nM; with PRKCQ (compound concentrations: 100 nM and 1000 nM (sheet 'Samples'), CATDS: 2.6170878676828799E-2), 109 nM; in the assay on PRKD2 (compound concentrations: 100 nM and 1000 nM (sheet 'Samples'), CATDS: 1.40189699777229E-2) it was 361 nM; in the assay with PRKD3 (compound concentrations: 100 nM and 1000 nM (sheet 'Samples'), CATDS: 1.3161717541215199E-2) it was 416 nM; with PTK2B (compound concentrations: 100 nM and 1000 nM (sheet 'Samples'), CATDS: 0.14676588130533899), 7.85 nM; in the assay with PTK2 (compound concentrations: 100 nM and 1000 nM (sheet 'Samples'), CATDS: 1.26908044815701E-2), 453 nM. Also, the potency estimated from few doses is 478 nM in the assay with RPS6KA6 (compound concentrations: 100 nM and 1000 nM (sheet 'Samples'), CATDS: 1.2402205913088901E-2); 349 nM in the assay on STK10 (CATDS: 1.4244346039845699E-2).
